From PubChem BioAssay AID630 (Emory University Molecular Libraries Screening Center, 2007)
Out of some 88,000 compounds screened, about 260 (0.3%) were called active. The full list was thinned out, with actives kept by preference. A number with no mark means an inactive call.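 The calls were made as follows: active = compounds that reduce the energy-transfer binding signal between the protein and its labelled peptide by more than half; inactive = the rest.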

target: Mothers against decapentaplegic homolog 3 (Homo sapiens) (UniProt P84022); experiment: Smad3/FoxH1 peptide binding inhibitors, primary screen, biochemical, TR-FRET (AID 630); conditions: TR-FRET Smad3/Dy647-FoxH1 peptide binding, europium anti-His; at 25 µM; hits give high values;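 also: 0% = Smad3 plus labelled peptide maximal FRET and 100% = peptide-only background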
Sequence (P84022 whole entry, looked up): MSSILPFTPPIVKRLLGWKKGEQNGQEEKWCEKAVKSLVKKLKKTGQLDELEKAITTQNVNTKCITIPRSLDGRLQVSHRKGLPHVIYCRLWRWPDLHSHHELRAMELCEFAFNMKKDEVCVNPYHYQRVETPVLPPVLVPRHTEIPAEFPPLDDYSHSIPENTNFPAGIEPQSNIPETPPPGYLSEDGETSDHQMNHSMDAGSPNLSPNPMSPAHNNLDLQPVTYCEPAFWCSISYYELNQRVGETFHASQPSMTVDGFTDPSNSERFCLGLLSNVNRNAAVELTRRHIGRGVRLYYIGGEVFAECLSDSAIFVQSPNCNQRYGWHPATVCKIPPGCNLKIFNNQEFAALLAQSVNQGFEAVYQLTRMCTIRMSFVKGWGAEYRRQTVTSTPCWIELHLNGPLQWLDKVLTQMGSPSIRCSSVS

Compound	inhibition
N#C/C(=C(\O)CCl)c1nnc2n1CCCCC2	0.54%
C[C@@]12CC[C@H]3c4ccc(O)cc4CC[C@@H]3[C@H]1CC[C@H]2OC(=O)CCC1CCCC1	39.6%
O=C(c1cccc(N2CCCC2=O)c1)N1CCOCC1	-6%
Oc1c(Br)cc(CN(Cc2cc(Br)c(O)c(Br)c2)C2CCCCC2)cc1Br	98.7% (active)
C=CCN(C(=O)Cn1ncc2c1-c1cc(C)ccc1OC2)c1ccccc1	-12.8%
CC(=O)C1=C(C)NC(=O)NC1c1cc(Br)ccc1OCC#N (centres undefined)	5.31%
Cc1cc(S(=O)(=O)NC2CCCCC2)ccc1OCC(=O)NCc1cccnc1	8.87%
Cc1cc(C)n(-c2cc(Oc3ccccc3)ncn2)n1	3.36%
C=C(C)CNC(=S)/N=c1\scc(C)n1CC	91.6% (active)
CCCCN1C(=O)CC(N2CCOCC2)C1=O (centres undefined)	-0.67%
O=C(Cc1c[nH]c2ccccc12)OCCOC(=O)Cc1c[nH]c2ccccc12	0.81%
O=C(O)/C=C/C(=O)Nc1ccc2c(c1)-c1ccccc1C2	0.91%
CCC(c1nnnn1C1CCCC1)N1CCN(C(=O)c2ccco2)CC1 (centres undefined)	56.9% (active)
Cc1c(O)c(Br)c(C)c(O)c1Br (tested in a mixture with another compound)	94% (active)
COc1ccc(S(=O)(=O)Nc2ccc(F)cc2)c(C)c1C	-18.5%
Cc1cccc(NC(=O)/C(=C\c2ccco2)NC(=O)c2ccccc2)c1	-5.56%
Cc1ccc(S(=O)(=O)N(c2cccc(C)c2)C2CCS(=O)(=O)C2)cc1 (centres undefined)	0.21%
CCOC(=O)CN(Cc1ccc(OC)c(OC)c1)S(=O)(=O)c1ccc(OC)cc1	3.33%
CCOC(=O)NC(C(F)(F)F)(C(F)(F)F)P(=O)(c1ccccc1)c1ccccc1	6.78%
O=C(C1=C(O)C(=O)N(Cc2ccccc2)C1c1ccco1)c1ccco1 (centres undefined)	12.4%

Compound	inhibition
COc1cccc(-n2c(Cc3cc(=O)[nH]c(=O)[nH]3)nnc2SCC(=O)Nc2ccccc2)c1	4.97%
Cc1ccc(CS(=O)(=O)CCC(=O)NC2CC2)cc1	6.21%
FC(F)(F)c1cnc(Oc2ccccc2-c2nnc(-c3ccc(Cl)cc3)o2)c(Cl)c1	6.7%
COc1ccc(C2=NO[C@@H]3C(=O)N(Cc4ccccc4)C(=O)[C@H]23)cc1OC	4.9%
O=C(CSCc1ccccc1)N1CCc2ccccc21	-1.3%
O=C(c1ccc(O)cc1)c1ccc(C(=O)O)c(C(=O)O)c1	-7.32%
C=CCC(NCc1ccco1)c1ccc(OC)cc1 (centres undefined)	2.67%
C[C@H](CCC(=O)O)[C@@H]1CC[C@@H]2[C@H]3CC[C@H]4C[C@@H](O)CC[C@]4(C)[C@@H]3C[C@H](O)[C@]21C	-5.18%
c1ccc(CC2CCN(c3nc4ccccc4n4cnnc34)CC2)cc1	-10%
Cc1cccc(C(=O)O)c1C[C@@H]1NCC[C@@H]2c3ccccc3N[C@@H]12	8.15%
COc1cc(N2CCCC2)c(OC)cc1/C=C(/C#N)c1cccc(Br)c1	0.41%
CC(C)C(c1nnnn1CCc1ccccc1)N1CCN(C(=O)c2ccco2)CC1 (centres undefined)	-1.2%
Cc1nn(Cc2ccccc2)c2c1C(c1ccccc1)C(C#N)=C(N)O2 (centres undefined)	5.74%
Cc1cc(N/C=C\C(=O)c2ccc(Cl)c(Cl)c2)no1	-20.1%
N#CC1=C(SCc2ccc(C#N)cc2)N=C(N)C(c2nc(-c3ccccc3)cs2)C12CCCCC2 (centres undefined)	-3.23%
CC(=NCc1ccco1)c1c(C(F)(F)F)[nH]n(-c2nc3ccccc3s2)c1=O	3.18%
O=C(NCC(=O)N(Cc1cccs1)C(C(=O)NC1CCCCC1)c1ccco1)c1cccs1 (centres undefined)	0.62%
Cc1ccc(C)c(N2C(=O)CS/C2=N\NC(=O)c2ccccc2Cl)c1	3.21%
Cc1ccc(-c2nc3ccccc3[nH]2)cc1N	10.8%
Cn1c(Cn2nnc3ccccc32)nnc1SCC(=O)c1ccccc1F	16.9%

Compound	inhibition
COc1ccc(CN(CC(=O)NC2CCCC2)C(=O)CCC(=O)Nc2cc(C)on2)cc1	-0.48%
O=C(OCC#CCSc1nnc(-c2ccncc2)o1)c1sc2ccccc2c1Cl	8.98%
CCN(CC)Cc1cc(C(C)=O)ccc1O	-9.81%
CC(C)CNC(=S)NNC(=O)c1nn(C)cc1Cl	3.44%
COc1ccc(C(C)=O)cc1CN1C(=O)NC2(CCCCC2C)C1=O (centres undefined)	3.22%
CC(C)OC(=O)c1c(NC(=O)c2ccco2)sc2c1CCCC2	-1.98%
COc1ccc(C)cc1S(=O)(=O)NCCc1ccccc1	7.34%
COc1ccc(NC(=S)N2N=CCC2c2ccccc2)cc1 (centres undefined)	-1.54%
O=C(O)c1ccc(C(=O)O)c2c(C(=O)O)ccc(C(=O)O)c12	-1.5%
COC(=O)c1nc(NC(=O)c2ccccc2)n[nH]1	1.94%
Cc1ccc(S(=O)(=O)NCC(C)NS(C)(=O)=O)cc1 (centres undefined)	-1.07%
Cc1ccc(SC(=O)COc2ccc(C)c(C)c2)cc1	-5.83%
O=C(O)COc1c(Cl)cc(Cl)c2cccnc12	-8.45%
OC(COc1ccc2ccccc2c1)Cn1cncn1 (centres undefined)	6.06%
Cc1cc2c(cc1C)NC1=C(N2)O[C@H](c2c[nH]c3ccc(COc4ccccc4)cc23)C1=O	81.3% (active)
C=CCO/N=C(\C)c1c(O)c(C)c(-c2ccccc2)n(-c2ccccc2)c1=O	0.29%
CC(C)(C)c1ccc(C(=O)NCC(=O)OCN2C(=O)c3ccccc3C2=O)cc1	-15.4%
CC1(C)CC(=O)C=C(N2CCCC2)C1	-13.5%
COc1ccc(Nc2cc(=O)oc3ccccc23)cc1	1.47%
